Source: PubChem BioAssay AID602441 (National Center for Advancing Translational Sciences (NCATS), 2012)
The campaign covered roughly 1,300 compounds. Fewer than 10 were called active. About 9% were inconclusive and are not listed. Calls follow the shape of the dose curve; as a rule, active = well fitted curve in the direction sought with a large enough effect; inconclusive = small, poorly fitted or top-dose-only effect, or another doubt; inactive = no such curve, though single readings can be large or run the other way. The list is a sample of the results. A call without a number means that no potency is given here.

Assay: qHTS for antagonists of the Thyroid Stimulation Hormone Receptor: Hit Validation in Parental Cell Line
Conditions: parental HEK293 cells lacking TSHR, counter-screen; series mostly up to 56.9 µM
Source text: The thyroid-stimulating hormone receptor (TSHR) is a member of the 7 trans-membrane-spanning receptor (7TMR) family of cell surface receptors. TSHR-mediated hyperthyroidism is important in thyroid pathology. The development of small molecule antagonists of TSHR may lead to therapeutic approaches for TSHR-mediated hyperthyroidism caused by constitutively activating mutations or stimulating auto-antibodies associated with Graves' disease. Graves' disease is the leading cause of hyperthyroidism and is caused by autoantibodies that stimulate TSHR (TsAbs) causing thyroid growth and unregulated overproduction of thyroid hormones and existing treatments have liabilities (agranulocytosis). In addition, TSHRs are known to be expressed in multiple extrathyroidal tissues including bone, brain, kidney, testis, fat and cells of the immune system but the role of the TSHR in these tissues is not clear. Therefore, TSHR antagonists/inverse agonists could be used as probes of extrathyroidal TSHR function. Finally, TSHR inverse agonists, which are a subclass of antagonists that inhibit agonist-independent (or basal or constitutive) TSHR signaling, could be used to inhibit TSH-independent signaling in patients with recurrent or metastatic thyroid cancer who are receiving thyroid hormone to suppress TSH.
In collaboration between scientist from the NCGC and the NIDDK, a miniaturized HTRF high-throughput screen was developed. It's a cell based assay, where an anti cAMP antibody contains a fluorescent cryptate tag (excitation 337 nm; emission 620 nm) and the acceptor is cAMP-d2 (excitation 620 nm; emission 665 nm). When antibody and cAMP-d2 interact and are excited by a 337 nm light, a FRET occurs resulting in emission at 665 nm. The assay is competition between cAMP-d2 and cAMP (from the cell lysate). The homogeneous protocol allows for one step dispense after stimulation that is automation friendly. This is a hit validation assay in a counterscreen using parental HEK 293 cells lines.
NIH Chemical Genomics Center [NCGC]
NIH Molecular Libraries Probe Centers Network [MLPCN]
Assay Provider: Marvin Gershengorn, NIDDK
An anti cAMP antibody contains a fluorescent cryptate tag (excitation 337 nm; emission 620 nm) and the acceptor is cAMP-d2 (excitation 620 nm; emission 665 nm). When antibody and cAMP-d2 interact and are excited by a 337 nm light, a FRET occurs resulting in emission at 665 nm. The assay is competition between cAMP-d2 and cAMP (from the cell lysate). The homogeneous protocol allows for one step dispense after stimulation that is automation friendly. This assay uses parental HEK-EM 293 cells

Compound | Potency
COc1ccc(S(=O)(=O)n2cnc3ccccc32)c(C)c1 | inactive
O=C(c1ccco1)N1CCN(c2ncnc3c2nnn3Cc2ccccc2Cl)CC1 | inactive
CCCC(=O)N(C1CC(C)C(C#N)(C#N)C1(C#N)C#N)N(C)C (stereo not given) | inactive
CCSC1=NSC2=NC(=O)/C(=C\c3coc4ccccc4c3=O)C(=N)N12 | inactive
C=CC[C@H](CC(=O)N(CCO)Cc1ccccc1)C(=O)N[C@H](COC(=O)[C@@H](CC=C)Cc1ccc(F)cc1)C(C)(C)C | inactive
COc1ccc(N2CCN(C(=O)c3ccccc3N(C)S(=O)(=O)c3ccccc3)CC2)cc1 | inactive
N#C/C(=C\c1ccc(Oc2ccc(C(F)(F)F)cc2[N+](=O)[O-])cc1)c1nc2ccccc2[nH]1 | inactive
Cc1cccc(NC(=O)C2C3CCC4C(CCC32)C4(Cl)Cl)c1 (stereo not given) | inactive
Cc1ccc(C(=O)Nc2nc(-c3ccc(F)cc3)cs2)o1 | inactive
CCN(CC)S(=O)(=O)c1cccc(NC(=O)CNc2cccc(S(=O)(=O)N3CCOCC3)c2)c1 | inactive
O=S(=O)(Nc1cccnc1)c1cc(Cl)ccc1Cl | inactive
O=C(CSc1nc(-c2ccc(Cl)cc2)cs1)Nc1cccc([N+](=O)[O-])c1 | inactive
Cc1ccc(-c2csc(NC(=O)c3ccc4c(=O)n5c(nc4c3)CCCCC5)n2)cc1 | inactive
NS(=O)(=O)c1ccc(NCc2ccccc2OCc2ccccc2F)cc1 | inactive
Clc1cc(Cl)c(OCc2nc(-c3ccccn3)no2)cc1Cl | inactive
N#C/C(=C(/O)COC(=O)c1ccc(C#N)cc1)c1nc2ccccc2s1 | inactive
CCN(Cc1ccccc1)c1ccc(/C=N/NC(=O)c2cccc(S(=O)(=O)N3CCOCC3)c2)cc1 | inactive
O=c1[nH]c(-c2ccccc2F)nc2c1sc(=S)n2Cc1ccccc1 | inactive
COc1cccc(COc2cc3ccccc3nc2C)c1 | inactive
CC1=C(OC(=O)c2ccccc2)C(C)(C)C(c2ccccc2)OC1=O (stereo not given) | inactive
COCC(C)n1c(COc2ccccc2F)nnc1SCc1c(C)noc1C (stereo not given) | inactive
CCCCOc1ccc(/C=N/Nc2cc(N3CCOCC3)nc(C)n2)cc1 | inactive
O=S(=O)(/N=C(/Nc1cccc2ccccc12)c1ccccc1)c1cccs1 | inactive
Cc1ccccc1-n1sc2cc(F)ccc2c1=O | inactive
COc1ccc(C(=O)/C(=C\c2ccco2)N2C=CC=CC2=C(C#N)C#N)cc1 | inactive

Compound | Potency
O=[N+]([O-])c1ccc(NC(=S)NCCc2ccc(F)cc2)cc1 | inactive
C=CC(C)(C)c1c2occc2c(O)c2ccc(=O)oc12 | inactive
CC(C)Oc1ccc(C(=O)Nc2ccc(Cl)c(S(=O)(=O)Nc3ccc(Cl)cc3)c2)cc1 | inactive
CCn1c(=NC(=O)CSC(C)=O)sc2ccccc21 | inactive
Fc1ccc(/C=C2\CCCC3=C2Nc2ncnn2C3c2ccc(F)cc2)cc1 (stereo not given) | inactive
CC(=O)c1ccc(N2CCN(C(=S)Nc3ccc(Oc4ccccc4)cc3)CC2)cc1 | inactive
O=C(COc1ccccc1/C=C1\SC(=S)NC1=O)Nc1ccc(F)cc1 | inactive
Nc1ncc(Br)cc1S(=O)(=O)Nc1cc(C(F)(F)F)cc(C(F)(F)F)c1 | inactive
COc1ccc(CN(C)C(=O)COC(=O)c2cnc(Cl)c(Cl)c2)cc1 | inactive
O=C(CNc1ccc(C(F)(F)F)cc1)Nc1cccc(S(=O)(=O)N2CCCC2)c1 | inactive
CC(Oc1ccc(Cl)cc1Cl)C(=O)Nc1cccnc1 (stereo not given) | inactive
O=C1NC(=S)N(C(=O)c2ccc(F)cc2)/C1=C/c1ccccc1 | inactive
COc1ccc(C2=NS(=O)(=O)N(C)C(C(=O)Nc3ccc4c(c3)OCO4)=C2)cc1OC | inactive
O=C(/C=C/c1ccc(Cl)cc1Cl)NCCSCc1ccccc1 | inactive
Cc1nc2ccc(Nc3nc4cc(S(=O)(=O)N5CCOCC5)ccc4o3)cc2s1 | inactive
O=C(Cn1nc(Cc2cccnc2)c2ccccc2c1=O)NCC1COc2ccccc2O1 (stereo not given) | inactive
Cc1cc(C)c(-c2csc(NC(=O)/C=C/c3cccs3)n2)c(C)c1 | inactive
Cc1ccc(/C=C/C(=O)Nc2ccc(Oc3ccccc3)cc2)o1 | inactive
CSc1cccc(NC(=O)C2CCCN(S(=O)(=O)c3ccc(F)cc3)C2)c1 (stereo not given) | inactive
Cc1ccc([N+](=O)[O-])cc1S(=O)(=O)Nc1ccc(-c2ccc(N3CCCC3)nn2)cc1 | inactive
COc1ccc(NC(=O)/C(Cl)=C(/Cl)S(=O)(=O)Cc2ccccc2)cn1 | inactive
CCOc1cc(/C=C/c2ccc3cccc([N+](=O)[O-])c3n2)ccc1OCC(=O)N(C)C | inactive
O=C(Nc1ccc2oc(-c3ccccc3F)nc2c1)c1ccc2c(c1)OCCO2 | inactive
O=C(Nc1nc(-c2cccs2)c(-c2cccs2)s1)C1CCCC1 | inactive
COc1ccc(NC(=O)c2ccc(-c3ccccc3)cc2)cc1NS(=O)(=O)c1ccc(F)cc1 | inactive

Compound | Potency
O=C(O)c1nn(CC(=O)N2CCN(c3ncc(C(F)(F)F)cc3Cl)CC2)c(=O)c2ccccc12 | inactive
COc1cc(/C=C(\C#N)c2nc3ccccc3s2)cc([N+](=O)[O-])c1O | inactive
Cc1ccc(C2(c3ccc(C)cc3)CC2C(=O)Nc2ccc([N+](=O)[O-])cc2O)cc1 (stereo not given) | inactive
O=[N+]([O-])c1ccc(NC(=S)NCc2ccc(F)cc2)cc1 | inactive
COc1ccc(C(=O)Nc2ccc(Cl)c(S(=O)(=O)Nc3ccccc3OC)c2)cc1 | inactive
O=c1c2ccccc2nnn1CSc1nnc(-c2cccs2)n1Cc1ccccc1 | inactive
Cc1nn(Cc2ccc(Cl)cc2)c(C)c1NC(=O)c1noc2c1CCc1ccccc1-2 | inactive
O=c1cc(-c2ccccc2)nc2c(-c3ccccc3)c(C(F)(F)F)[nH]n12 | inactive
Cc1ccc(C)c(S(=O)(=O)N2CCN(C(=O)C3CCN(c4ncnc5sc(C)c(C)c45)CC3)CC2)c1 | inactive
O=C(Nc1nnc(S(=O)(=O)N2CCCCC2)s1)c1cccc(Br)c1 | inactive
Cc1ccc(Oc2cc(NC(=O)CCCn3nc([N+](=O)[O-])cc3C)cc([N+](=O)[O-])c2)cc1 | inactive
O=C(Nc1ccn(Cc2ccccc2F)n1)c1ccc(COc2ccccc2Cl)cc1 | inactive
CC(C)(C)c1ccc(C(=O)CC(Sc2ccc(Cl)cc2)C(=O)O)cc1 (stereo not given) | inactive
Cc1ccc(-c2csc(N(CCO)CCCn3c(C(F)(F)F)nc4ccccc43)n2)cc1 | inactive
Cc1ccc(OCCSc2ncccn2)c(C)c1 | inactive
O=C(NCc1ccc2c(c1)OCO2)C12CN(Cc3ccccc3)CC1C(c1cccc([N+](=O)[O-])c1)=NO2 (stereo not given) | inactive
CC(=O)c1c(C)[nH]c(C(=O)COc2cc(C)ccc2C(C)C)c1C | inactive
Cc1ccc(CSc2nnc(SCC(=O)N/N=C/c3c(C)nn(-c4ccccc4)c3C)s2)cc1 | inactive
Cc1ccc2nc(NC(=O)C3CCN(S(=O)(=O)c4cc([N+](=O)[O-])ccc4Cl)CC3)sc2c1 | inactive
COc1cccc(CN(C)C(=O)c2ccc(Oc3ccccc3)cc2)c1OC | inactive
O=[N+]([O-])c1cc(Br)c(O)c(/C=N/Nc2nnnn2-c2cccc3ccccc23)c1 | inactive
Cc1cc(=O)[nH]c(SCC(=O)Nc2ccc(Br)cc2)c1C#N | inactive
CCCc1ccc(-c2c(C)sc(NC(=O)c3ccnn3C)c2C#N)cc1 | inactive
Cc1ccc(-n2c(Cl)c(Cl)nc(Cl)c2=O)cc1 | inactive
Cc1ccccc1Oc1cc(-n2ncc(Cl)c(Cl)c2=O)ncn1 | inactive

Compound | Potency
CCOc1ccc2nc(NC(=O)c3ccc(OCC4CCCO4)cc3)sc2c1 (stereo not given) | inactive
CC(C)C(c1nnnn1Cc1ccco1)N1CCN(c2nc3ccccc3s2)CC1 (stereo not given) | inactive
Cc1nn(-c2nc3ccccc3s2)c(N)c1-c1ccccc1 | inactive
CC1CCCCN1C(=O)CSCC(=O)Nc1nc(-c2cccs2)cs1 (stereo not given) | inactive
CS(=O)(=O)c1ccc(C(=O)OCC(=O)NC(=O)C2CCCCC2)cc1[N+](=O)[O-] | inactive
COc1ccc(CNC(=O)C(c2ccco2)N(C(=O)c2snc(C(N)=O)c2N)c2cccc(OC)c2)cc1 (stereo not given) | inactive
COCC1CCCCN1C(=O)C1CCN(c2nc(-c3ccccc3)nc3c2CCC3)CC1 (stereo not given) | inactive
Cc1ccc(C2=NS(=O)(=O)N(C)C(C(=O)NCc3ccc(F)cc3)=C2)cc1 | inactive
C=CCn1c(SCC(=O)c2cccs2)nc2sc(CC)cc2c1=O | inactive
COc1cc(/C=N/Nc2ccc(C(=O)O)cc2)ccc1O | inactive
Clc1ccc2c(c1)-c1nnc(Br)n1-c1ccccc1S2 | inactive
CN(c1ccc(OCC(=O)Nc2nc3ccccc3s2)cc1)S(=O)(=O)c1ccccc1 | inactive
COc1ccc(C)cc1-n1nnnc1SCc1cc(=O)n2cc(C)ccc2n1 | inactive
O=C(Nc1cccc(S(=O)(=O)N2CCCCC2)c1)c1ccc2c(=O)n3c(nc2c1)CCCCC3 | inactive
CC(CNC(=O)c1cc(COc2ccc3ncccc3c2)on1)c1ccccc1 (stereo not given) | inactive
N#CC(C#N)=C1C=CC=CN1/C(=C\c1ccco1)C(=O)c1ccccc1 | inactive
O=C(CC1S/C(=N/N=C2CCCCCC2)NC1=O)Nc1ccc(Br)cc1F (stereo not given) | inactive
CCCCc1c(C)nc2nc(SCc3ccc(Cl)cc3)[nH]n2c1=O | inactive
CC(C)C(C)NC(=O)COc1ccc(Sc2ccc(OCC(=O)NC(C)C(C)C)cc2)cc1 (stereo not given) | inactive
CC(C)(C)c1cc2nc3c(c(=O)n2[nH]1)CN(Cc1ccccc1)C3=O | inactive
CCCCCC/C(C)=C1/SC(=S)NC1=O | inactive
CN(C)S(=O)(=O)Oc1cccc(C(=O)Nc2ccc(Cl)c(Cl)c2)c1 | inactive
Cc1cc(C)c(S(=O)(=O)c2c(C)cccc2C)c(Cl)n1 | inactive
O=C(Nc1nc(-c2cccs2)cs1)c1ccc(S(=O)(=O)N2CCCCC2)cc1 | inactive
Cc1csc2ncnc(N3CCN(S(=O)(=O)c4cccc(C(F)(F)F)c4)CC3)c12 | inactive
